Measurements as given in PubChem BioAssay.

The molecules below were run against Focal adhesion kinase 1 (Homo sapiens) (UniProt Q05397) (assay: small-molecule microarray binders of FAK, primary screen, biochemical, 635/667 nm fluorescence, BSA, DTT (AID 1130;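 also: composite of spot emission at 667 nm and signal to noise over triplicate slides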)). Details: PTK2 binding, 635 nm fluorescence, higher = more signal.
Sequence of Focal adhesion kinase 1 (Homo sapiens) (Q05397 whole entry, looked up): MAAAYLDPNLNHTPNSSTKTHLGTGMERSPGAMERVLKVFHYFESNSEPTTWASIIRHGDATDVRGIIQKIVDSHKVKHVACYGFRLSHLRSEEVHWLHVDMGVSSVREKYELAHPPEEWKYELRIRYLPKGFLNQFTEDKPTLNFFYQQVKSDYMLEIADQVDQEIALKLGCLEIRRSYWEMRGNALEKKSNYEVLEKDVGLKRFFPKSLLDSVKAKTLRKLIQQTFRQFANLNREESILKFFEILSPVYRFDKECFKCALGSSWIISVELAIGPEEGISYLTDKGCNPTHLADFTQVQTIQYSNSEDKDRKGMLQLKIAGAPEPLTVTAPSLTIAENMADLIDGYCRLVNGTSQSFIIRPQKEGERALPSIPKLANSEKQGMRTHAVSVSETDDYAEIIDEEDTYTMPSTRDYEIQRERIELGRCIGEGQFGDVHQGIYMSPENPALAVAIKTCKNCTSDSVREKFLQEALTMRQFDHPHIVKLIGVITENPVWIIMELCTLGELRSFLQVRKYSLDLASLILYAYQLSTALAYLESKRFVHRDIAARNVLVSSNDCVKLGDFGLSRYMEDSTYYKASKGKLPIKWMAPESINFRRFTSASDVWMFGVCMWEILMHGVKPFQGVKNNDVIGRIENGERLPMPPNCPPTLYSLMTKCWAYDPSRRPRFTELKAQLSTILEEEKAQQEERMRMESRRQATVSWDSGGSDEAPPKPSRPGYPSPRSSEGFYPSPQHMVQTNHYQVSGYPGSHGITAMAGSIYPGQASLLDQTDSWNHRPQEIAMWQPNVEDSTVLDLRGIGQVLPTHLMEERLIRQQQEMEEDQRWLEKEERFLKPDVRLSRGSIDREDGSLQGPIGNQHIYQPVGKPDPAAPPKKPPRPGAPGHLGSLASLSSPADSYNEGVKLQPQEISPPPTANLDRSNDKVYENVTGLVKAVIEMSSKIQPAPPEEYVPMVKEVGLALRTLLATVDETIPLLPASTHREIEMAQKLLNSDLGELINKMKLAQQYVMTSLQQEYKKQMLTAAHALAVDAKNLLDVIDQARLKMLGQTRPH

Compound | composite z-score
CN1C=C(C(=O)OCCS(C)(=O)=O)C(C(=O)OCCS(C)(=O)=O)=CC(c2ccc(CO)cc2)=CC1c1cccs1 (stereo not drawn) | 0.0037
CS(=O)(=O)CCOC(=O)C1=CC(CCCO)=CC(C2CC2)N(Cc2cccc(OC(F)(F)F)c2)C=C1C(=O)OCCS(C)(=O)=O (stereo not drawn) | 0.386
CC(C)[C@H]1NC(=O)[C@@]23C(=O)N[C@@H](Cc4ccccc4)C2[C@H](C)[C@@]2(C)O[C@H]2C3/C=C/C/C=C\CNC(=O)[C@H](Cc2ccccc2)NC1=O (stereo partly drawn) | 0.117
Cc1ccc(S[C@]2(C(=O)NCc3ccccc3)CC(=O)N(Cc3cc(C(F)(F)F)cc(C(F)(F)F)c3)[C@@H]2c2ccc(CO)cc2I)cc1 | 0.438
CN(C)C(=O)[C@@]1(Cc2ccccc2N=[N+]=[N-])N=C(c2ccc(OCCCO)cc2)O[C@H]1c1ccccc1 | 0.235
COCC1=C2[C@@H](CCc3ccccc3)OB(O)C[C@@H]2[C@@H]2C(=O)N(C)C(=O)[C@@H]2C1 | 0.164
O=C1C2C=CC(C(O)c3ccco3)N(Nc3ccccc3)C2C(=O)N1c1ccccc1 (stereo not drawn) | -0.0201
NC(=O)[C@H]1[C@@H]2C(=O)O[C@@H](c3ccccc3)[C@@H](c3ccccc3)N2[C@@H](c2ccc(O)cc2)[C@]12C(=O)Nc1ccc(C#CC3=CCCCC3)cc12 | 0.985
C=C(/C(=C/C[C@@H](OC(=O)c1ccncc1)c1cccc(OCCO)c1)c1cnc2ccccc2c1)C(C)C | 0.329
CC(C)[C@H]1NC(=O)[C@@]23C(=O)N[C@@H](Cc4ccccc4)C2[C@H](C)[C@@]2(C)O[C@H]2C3/C=C/CCC/C=C/CNC(=O)[C@H](Cc2ccccc2)NC1=O (stereo partly drawn) | 0.205
C=C(COC)/C(=C/C[C@@H](OC(C)=O)c1ccc(CO)o1)c1cc(C(=O)OC)ccc1OC | -0.198
C=CCC(OC(C)=O)[C@@H]1[C@@H](N(Cc2cccc3ccccc23)C(=O)Cc2ccc(F)cc2)c2cc(OCCCO)ccc2N1C(=O)c1ccc(-c2ccccc2)cc1 (stereo partly drawn) | 0.365
CC(=O)NCCCC[C@@H]1NC(=O)[C@H]2C[C@@H](C(=O)NCCCCCNC(=O)CS)[C@@H](c3cccc(OCCO)c3)N2C1=O | 0.598
COCCOC(=O)N1C(=O)[C@@]2(c3cc(C#CCC(C(=O)OC)C(=O)OC)ccc31)[C@H](c1ccc(O)cc1)N1[C@H](c3ccccc3)[C@H](c3ccccc3)OC(=O)[C@H]1[C@@H]2C(=O)NC[C@H](O)c1ccccc1 | 0.933
Cc1ccccc1C(O)C1C=CC2C(=O)N(c3ccccc3)C(=O)C2N1Nc1ccc([N+](=O)[O-])cc1 (stereo not drawn) | 0.533
Cc1cccc([C@H]2C[C@H]3C(Br)=C[C@@H]2C(=O)[C@]32CO2)c1 | -0.181
CCOC(=O)C=Cc1ccccc1O | -0.0156
CCOC(=O)C1=CCC(c2ccccc2)N(S(=O)(=O)c2ccc([N+](=O)[O-])cc2)C1 (stereo not drawn) | 0.2
C=C(CCCC)C(=O)CC[C@@H](OC(=O)c1cccnc1)c1ccc(OCCO)cc1 | -0.471
CC(C)C[C@@H]1NC(=O)CNC(=O)[C@@]23C(=O)N[C@@H](Cc4ccccc4)C2[C@H](C)[C@@]2(C)O[C@H]2C3/C=C/C/C=C\CNC1=O (stereo partly drawn) | -0.183
[N-]=[N+]=Nc1ccccc1C[C@@]1(C(=O)O)N=C(c2ccc(OCCCO)cc2)O[C@@H]1c1ccccc1N=[N+]=[N-] | 0.968
CCCCC(=O)N(CCN1CCOCC1)[C@@H]1CC(C(=O)NCCO)=C[C@H](Oc2c(I)cc(CO)cc2OC)[C@H]1O | -0.444
COc1ccc(C#Cc2ccc3c(c2)[C@]2(C(=O)N3)[C@H](C(=O)N3CCCCCCC3)[C@H]3C(=O)O[C@H](c4ccccc4)[C@H](c4ccccc4)N3[C@@H]2c2ccc(O)cc2)cc1 | 0.127
CCOC(=O)C1=C[C@@H](c2ccccc2)N(S(=O)(=O)c2ccc(C)cc2)[C@H]1c1ccccc1 | 0.681
COCCOC(=O)N1C(=O)[C@@]2(c3cc(C#CCCO)ccc31)[C@H](C(N)=O)[C@H]1C(=O)O[C@H](c3ccccc3)[C@H](c3ccccc3)N1[C@@H]2c1ccc(OCCO)cc1 | 0.663
C=C(/C(=C/C[C@@H](OC(C)=O)c1ccc(CO)o1)c1cc(C(=O)OC)ccc1OC)C(C)C | 0.571
CCCCCCCCCCC(O)C1C=CC2C(=O)N(C)C(=O)C2N1Nc1cc(OC)c(OC)c(OC)c1 (stereo not drawn) | 0.55
C=CCC(OC(C)=O)[C@@H]1[C@@H](N(Cc2ccc(-c3ccccc3)cc2)C(=O)Cc2ccc(F)cc2)c2cc(OCCCO)ccc2N1C(=O)Cc1ccc2ccccc2c1 (stereo partly drawn) | 0.318
